Screening data: PubChem BioAssay, National Center for Advancing Translational Sciences (NCATS)
D2 PAM-1 = positive allosteric modulators of human D2 dopamine receptor | P14416 | potentiation, % (test concentration not listed) | AID 624464 | DiscoveRx D2 beta-arrestin cells, luminescence, 90 min; 100% = 57 uM dopamine signal | 360,000 compounds, 0.23% hits; in the data active means potentiation above about 50%
Target sequence (P14416 whole entry, looked up): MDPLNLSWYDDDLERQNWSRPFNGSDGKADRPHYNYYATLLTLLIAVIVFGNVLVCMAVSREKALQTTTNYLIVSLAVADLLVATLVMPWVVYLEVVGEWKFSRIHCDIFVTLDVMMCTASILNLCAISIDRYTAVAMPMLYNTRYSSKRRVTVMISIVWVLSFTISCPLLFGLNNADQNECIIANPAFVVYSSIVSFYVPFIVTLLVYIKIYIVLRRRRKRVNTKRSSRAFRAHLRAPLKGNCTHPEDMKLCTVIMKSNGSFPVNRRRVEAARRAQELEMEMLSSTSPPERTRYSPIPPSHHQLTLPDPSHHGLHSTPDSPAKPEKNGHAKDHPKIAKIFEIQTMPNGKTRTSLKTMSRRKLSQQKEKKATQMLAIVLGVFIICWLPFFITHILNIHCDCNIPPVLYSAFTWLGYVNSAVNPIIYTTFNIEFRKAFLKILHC
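D2 cells co-treated with compound plus 50 nM dopamine (EC20) for 90 min at 37 deg C to detect potentiation. Beta-arrestin recruitment was read as enzyme-fragment luminescence after 1 h at ambient temperature. Full response was set by 57 uM dopamine.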
D2 ag-1 = activates the human D2 dopamine receptor; P14416; DiscoveRx PathHunter D2 beta-arrestin, luminescence, 90 min; 100% = 57 uM dopamine signal; activation, % (no concentration beside the values); 360,000 compounds, 0.084% hits; AID 624465; in the data active means activation above about 40%
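Agonist mode: compounds alone added to overnight-plated D2 PathHunter cells for 90 min at 37 C, with 57 uM final dopamine (EC100) defining full response. Beta-arrestin recruitment detected by chemiluminescent reagent, read after 1 h at ambient temperature.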
D2 ag-2 = D2 dopamine receptor (human) agonism; P14416; HEK293 T-REx D2 cells, calcium flux agonist mode; activation, % at 2 µM; 340,000 compounds, 0.53% hits; AID 485358;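 active means activation over 3 SD above normal in the single-dose calcium agonist read, cut at about 30% in these data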
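HEK293 Trex D2 cells, tetracycline-induced, o/n 30 C 5% CO2; no-wash Ca dye, RT 30–90 min; 10-cycle baseline, 23 nl cpd added, kinetic Ca read 180 s; agonist hits = positive Ca response.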
D2 antagonist = antagonizes the human D2 dopamine receptor; HEK293 TREx D2 cells, calcium flux, dopamine EC80; inhibition, % at 10 µM; 340,000 compounds, 2% hits; P14416; in the data active means inhibition above about 30%; inactive means below that, where a call was filed
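Calcium flux kinetic readout in an inducible HEK293 TREx D2 line plated overnight at 30 C. After 180 s compound exposure, an EC80 dopamine challenge follows with another 180 s kinetic read to detect antagonism.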
D2 PAM-2 = positively modulates the human D2 dopamine receptor allosterically; 340,000 compounds, 0.34% hits; potentiation, % at 10 µM; HEK293 T-REx D2, calcium flux, EC20 dopamine potentiation;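 active means potentiation over 3 SD above the plate norm, cut at about 30% in these data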
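Potentiation of an EC20 dopamine calcium response is measured in a force-coupled, tetracycline-inducible Hek293 Trex D2 line. Compound-only kinetic reads over 180 s flag agonists before dopamine addition.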
Numbers stand for hits; n = inactive; u = inconclusive; x = no result given. Rows were chosen to be rich in hits. Some 2.4% of all compounds tested hit in one or more screens of this group.

SMILES	D2 PAM-1	D2 ag-1	D2 ag-2	D2 antagonist	D2 PAM-2
CCc1nc2c(OCCC3CCCCC3)cccn2c1N(C)C(=O)c1cccs1	n	n	x	x	x
CCCCc1nc2cc(C(=O)N3CCCCC3C(=O)OC)ccc2o1 (stereo not drawn)	n	n	n	n	n
Cc1csc(NC(=O)NCC2CCCC(CNC(=O)Nc3nc(C)cs3)C2)n1 (stereo not drawn)	n	n	n	n	n
CCOC(=O)c1cc2occc2n1Cc1c(F)cccc1Cl	n	n	n	31	n
CCCCN1CCCc2cc(CN(CCCN3CCOCC3)C(=O)Nc3ccc(CC)cc3)ccc21	x	x	n	x	n
CC(=O)c1ccc2c(c1)N(Cc1ccccc1)C(=O)C(C)S2 (stereo not drawn)	n	n	x	x	x
COc1ccc(Br)cc1Cn1nnc(C(=O)Nc2ccc(C)cc2C)c1N	x	x	n	x	n
CC1CCc2cc(F)ccc2N1C(=O)C12CCC(C)(C(=O)O1)C2(C)C (stereo not drawn)	n	n	n	32	n
Cc1ccc2c(c1)CCCN2CC(=O)Nc1cccc(S(=O)(=O)N2CCCC2)c1	n	n	n	n	n
CCOc1ccc(CNS(=O)(=O)c2ccc(-c3cc(C(F)(F)F)on3)s2)cc1	x	x	n	x	n
CCOC(=O)c1sc(NC(=O)CSc2n[nH]c(-c3ccccc3)n2)c(C#N)c1C	n	n	n	38.7	n
COc1ccc(-c2nc(CSc3nnc(C)n4c3cc3occc34)c(C)o2)cc1OC	x	x	n	x	n
COc1ccc(-c2nc3c(C#N)c[nH]n3c2NC2CCCC2)c(OC)c1	x	x	n	x	n
Fc1cccc(CSc2ncnc3c2oc2ccccc23)c1	n	n	n	31	n
COc1cc(/C=C/C(=O)c2ccc3c(c2)OCO3)cc(Cl)c1O	n	n	78	35	n
CC(=O)c1c(N2CCN(Cc3ccccc3)CC2)[nH]c(-c2ccccc2)nc1=S	n	n	n	73	n
COc1ccccc1CNC(=O)C1CCN(Cc2cc3ccccc3n2Cc2cccc(C)c2)CC1	x	x	n	x	n
CCN(CCNCC(O)COc1ccccc1C(C)C)c1cccc(C)c1 (stereo not drawn)	n	n	n	n	n
Cc1cccc2sc(NC(=O)C3CCN(S(=O)(=O)c4cc([N+](=O)[O-])ccc4Cl)CC3)nc12	64	u	x	x	n
COc1ccc(C(CNC(=O)c2ccc(NS(=O)(=O)c3ccc4c(c3)OCCO4)cc2)N(C)C)cc1 (stereo not drawn)	n	n	n	31.0	n
CCCn1c(N)c(C(=O)CSc2nnc(-c3cccs3)n2C2CC2)c(=O)[nH]c1=O	n	48	x	x	x
COc1ccc(/C=C2\N=C(SC)NC2=O)cc1	n	n	n	n	31
CCCCCNC(=O)C1CC=CCC1C(=O)O (stereo not drawn)	n	n	n	36	n
COC(=O)c1ccc(N2CCN(C)CC2)c(NC(=O)c2ccc(Br)o2)c1	n	n	n	n	n
Cc1cc(OCCN2CCOCC2)ccc1Cl	n	n	n	46	n
SMILES	D2 PAM-1	D2 ag-1	D2 ag-2	D2 antagonist	D2 PAM-2
COc1cc(NC(=S)NCc2cccnc2)cc(OC)c1	n	n	n	n	n
CN(CCc1ccccn1)C1CCCN(S(=O)(=O)c2ccccc2)C1 (stereo not drawn)	n	n	n	n	n
O=C(CCNC(=O)N1CC(=O)Nc2ccccc21)Nc1ccc(Br)cc1F	n	n	n	55	n
CCC12CN3CC(C)(CN(C1)C3c1c[nH]c3ccccc13)C2=O (stereo not drawn)	x	x	n	x	n
Cc1ccc(Cl)cc1NC(=O)Cn1nc2c(cc1=O)CC(C)CC2 (stereo not drawn)	x	x	n	x	n
Cc1cc(NC2CCCCC2)nc2ccccc12	n	n	n	44	n
O=C(COC(=O)CNC(=O)c1ccccc1)Nc1ccc(F)c([N+](=O)[O-])c1	n	n	n	34	n
O=C(NCCCN1CCC(Cc2ccccc2)CC1)c1ccc2nc(N3CCOCC3)sc2c1	n	n	n	48.0	n
COc1cccc2sc(N3CCN(C(=O)c4ccc([N+](=O)[O-])o4)CC3)nc12	n	n	n	n	n
CCc1ccc(S(=O)(=O)NCc2ccc3c(c2)CCN3C(=O)c2ccc(C)cc2)cc1	x	x	n	x	n
COc1ccccc1N1CCN(C(=O)c2c(C)noc2C)CC1	n	n	n	n	n
OCC1(CCOc2ccccc2)CCN(Cc2ccccc2OC(F)F)CC1	n	n	n	n	n
O=C(N/N=C/c1ccccn1)C1CC1	n	n	n	32	n
N#C/C(=C/c1ccc(N2CCCCC2)o1)C(=O)Nc1ccc(Cl)cc1	n	n	110	62	n
Cc1cc(OCc2cc(C(=O)NCc3csc(C(C)C)n3)no2)cc(C)c1Cl	n	n	n	n	n
CN(C(=O)c1ccc2c(c1)N(Cc1cccc(Cl)c1)C(=O)c1ccccc1S2(=O)=O)C1CCCCC1	x	x	n	x	n
O=C(COc1cc2oc(=O)c3c(c2cc1Cl)CCC3)Nc1ccc(CN2CCOCC2)cc1	n	n	n	n	30
Cc1cccc(N2CCN(CC(O)COc3ccccc3Cl)CC2)c1 (stereo not drawn)	n	n	n	71	n
O=C(Cn1ncc2c(=O)oc3ccccc3c21)NCc1ccc(Cl)cc1	x	x	n	x	n
Cc1ccccc1CN1CCC(n2nccc2NC(=O)c2ccc3c(c2)OCO3)CC1	n	n	n	n	n
N/C(Cc1ccc(Cl)cc1)=N\OC(=O)c1ccccc1	68	u	n	n	n
Cc1ccccc1C(C(=O)NC1CCCC1)N(C(=O)CNC(=O)c1ccco1)c1cccnc1 (stereo not drawn)	x	x	n	50.8	n
CCn1c(COc2cccc3ccccc23)nnc1SCC(N)=O	n	n	n	n	37
CC(C)c1nnc(NC(=O)CC23CC4CC(CC(C4)C2)C3)s1	n	n	n	36	n
N#CCC(=O)Nc1ccc(C(=O)OCC(=O)NCc2ccc3c(c2)OCO3)cc1	n	n	n	44	n
SMILES	D2 PAM-1	D2 ag-1	D2 ag-2	D2 antagonist	D2 PAM-2
O=C(CSc1n[nH]c(=O)n1-c1cccnc1)N1CCOCC1	n	n	n	n	n
N#C/C(C(N)=O)=c1/ccc2c(c1)N1C3=C(CCCC3)CC3CCCCC31N=2 (stereo not drawn)	n	n	n	n	n
Cc1cccc(NC(=S)N2CCN(c3ccccn3)CC2)c1	n	n	n	n	n
O=C(NCCc1ccccc1)c1ccc2c(c1)CCN2S(=O)(=O)c1ccccc1	x	x	n	x	n
CCOc1ccc(NC(=O)Cc2ccc(S(=O)(=O)N3CCCCC3)cc2)cc1OCC	n	n	x	x	x
O=C(CSCc1ccccc1)Nc1ccc(S(=O)(=O)Nc2ncccn2)cc1	n	n	x	x	x
CC1CCCN(S(=O)(=O)c2cccc(C(=O)NCc3ccco3)c2)C1 (stereo not drawn)	n	n	x	x	x
